# From the supplement of paper PMC11555231
# Target: PADI4, Q9UM07
# Assay: log2 enrichment score relative to parent PADI4_3 peptide (binding to PADI4); higher = tighter binding than parent
# Conditions: CaCl2: 10 mM
# Experimental: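 Deep mutational scan of the cyclic peptide PADI4_3 (ClAc-D-Tyr1 initiator, thioether-cyclised to Cys12, C-terminal Gly plus HA tag, mRNA-displayed). Positions 2-11 were each randomised by NNK codons; Met was reprogrammed as N-methyl-alanine (MeA). One round of equilibrium panning against bead-immobilised human PADI4 (100 nM, 10 mM CaCl2, RT). Log2 enrichment (bound/input frequency) relative to the parent sequence (0 = parent), mean of three independent selections.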
# Chain of PADI4, Q9UM07 (Q9UM07 whole entry): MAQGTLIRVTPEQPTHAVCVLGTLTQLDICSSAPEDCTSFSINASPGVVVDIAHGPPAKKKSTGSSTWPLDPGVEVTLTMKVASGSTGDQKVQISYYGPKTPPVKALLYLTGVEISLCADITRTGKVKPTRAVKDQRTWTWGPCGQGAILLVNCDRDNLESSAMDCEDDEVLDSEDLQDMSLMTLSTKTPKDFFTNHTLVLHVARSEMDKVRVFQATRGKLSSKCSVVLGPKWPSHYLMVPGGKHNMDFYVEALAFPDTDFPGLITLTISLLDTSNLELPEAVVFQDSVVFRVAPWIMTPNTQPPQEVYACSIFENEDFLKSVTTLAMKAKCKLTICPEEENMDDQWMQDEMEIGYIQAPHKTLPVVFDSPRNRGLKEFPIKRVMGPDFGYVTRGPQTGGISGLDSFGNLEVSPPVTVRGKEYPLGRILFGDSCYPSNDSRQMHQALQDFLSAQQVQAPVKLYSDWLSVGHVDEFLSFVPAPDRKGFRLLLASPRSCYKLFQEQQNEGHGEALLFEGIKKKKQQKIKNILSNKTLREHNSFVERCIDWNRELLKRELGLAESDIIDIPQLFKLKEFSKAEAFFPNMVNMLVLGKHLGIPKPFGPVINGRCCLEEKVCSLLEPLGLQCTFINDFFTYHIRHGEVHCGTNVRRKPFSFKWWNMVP
row,Binder,log2 enrichment score
1,YRDHHYRHPKKCG [PADI4_3_Y11K Y11K],-4.77
2,YRDHHYRHPKYCG [PADI4_3_R7R R7R],0
3,YRDHHYRHPKYCG [PADI4_3_Y6Y Y6Y],0
4,YRDHHYRHPHYCG [PADI4_3_K10H K10H],-1
5,YRDHHYRHDKYCG [PADI4_3_P9D P9D],-2.06
6,YRDKHYRHPKYCG [PADI4_3_H4K H4K],-2.3
7,YRDHHKRHPKYCG [PADI4_3_Y6K Y6K],-1.84
8,YRDHHHRHPKYCG [PADI4_3_Y6H Y6H],0.321
9,YRKHHYRHPKYCG [PADI4_3_D3K D3K],-3.84
10,YRDHHYRHPDYCG [PADI4_3_K10D K10D],-2.34
11,YDDHHYRHPKYCG [PADI4_3_R2D R2D],-3.75
12,YRDHHRRHPKYCG [PADI4_3_Y6R Y6R],-0.786
13,YRDHHYRHRKYCG [PADI4_3_P9R P9R],-1.83
14,YRYHHYRHPKYCG [PADI4_3_D3Y D3Y],-3.73
15,YRDHWYRHPKYCG [PADI4_3_H5W H5W],-4.12
16,YRDHDYRHPKYCG [PADI4_3_H5D H5D],-4.15
17,YRDFHYRHPKYCG [PADI4_3_H4F H4F],-3.79
18,YRDHHYRHHKYCG [PADI4_3_P9H P9H],-2.06
19,YRHHHYRHPKYCG [PADI4_3_D3H D3H],-3.57
20,YRDHHYHHPKYCG [PADI4_3_R7H R7H],-1.29

row,Binder,log2 enrichment score
1,YWDHHYRHPKYCG [PADI4_3_R2W R2W],-2.67
2,YRDHHYRHPKRCG [PADI4_3_Y11R Y11R],-3.96
3,YYDHHYRHPKYCG [PADI4_3_R2Y R2Y],-2.62
4,YRDHHYRRPKYCG [PADI4_3_H8R H8R],-3.15
5,YRDHHYRHPWYCG [PADI4_3_K10W K10W],-0.93
6,YRDHHDRHPKYCG [PADI4_3_Y6D Y6D],-2.27
7,YRDHHYRHPKDCG [PADI4_3_Y11D Y11D],-3.74
8,YHDHHYRHPKYCG [PADI4_3_R2H R2H],-2.21
9,YRDHHYYHPKYCG [PADI4_3_R7Y R7Y],-0.78
10,YRDHHYRWPKYCG [PADI4_3_H8W H8W],-3.81
11,YKDHHYRHPKYCG [PADI4_3_R2K R2K],0.59
12,YRDHHYRHPKYCG [PADI4_3_R2R R2R],0
13,YRDHHYRHPKWCG [PADI4_3_Y11W Y11W],-2.51
14,YRDHHYRHYKYCG [PADI4_3_P9Y P9Y],-2
15,YRDRHYRHPKYCG [PADI4_3_H4R H4R],2.48
16,YRDHKYRHPKYCG [PADI4_3_H5K H5K],-2.71
17,YRDHYYRHPKYCG [PADI4_3_H5Y H5Y],-4.14
18,YRDHHYWHPKYCG [PADI4_3_R7W R7W],1.07
19,YRDHHYRHPKYCG [PADI4_3_H4H H4H],0
20,YRDHHYRHPRYCG [PADI4_3_K10R K10R],-0.238

row,Binder,log2 enrichment score
1,YRDHHYRDPKYCG [PADI4_3_H8D H8D],-3.82
2,YRDHHYRHWKYCG [PADI4_3_P9W P9W],-2
3,YRDHHYRHKKYCG [PADI4_3_P9K P9K],-1.76
4,YRDHHYRHPKYCG [PADI4_3_K10K K10K],0
5,YRDHHYRYPKYCG [PADI4_3_H8Y H8Y],-3.56
6,YRRHHYRHPKYCG [PADI4_3_D3R D3R],-2.94
7,YRDHHWRHPKYCG [PADI4_3_Y6W Y6W],-2.2
8,YRDHHYDHPKYCG [PADI4_3_R7D R7D],0.031
9,YRDHRYRHPKYCG [PADI4_3_H5R H5R],-3.55
10,YRDHHYRKPKYCG [PADI4_3_H8K H8K],-3.86
11,YRWHHYRHPKYCG [PADI4_3_D3W D3W],-3.57
12,YRDHHYRHPYYCG [PADI4_3_K10Y K10Y],-0.51
13,YRDWHYRHPKYCG [PADI4_3_H4W H4W],-3.44
14,YRDHHYRHPKYCG [PADI4_3_H8H H8H],0
15,YRDYHYRHPKYCG [PADI4_3_H4Y H4Y],-3.97
16,YRDHHYRHPKHCG [PADI4_3_Y11H Y11H],-2.81
17,YRDHHYKHPKYCG [PADI4_3_R7K R7K],-0.44
18,YRDHHYRHPKYCG [PADI4_3_Y11Y Y11Y],0
19,YRDHHYRHPKYCG [PADI4_3_H5H H5H],0
